Data as given in PubChem BioAssay (NCI).
About 83,000 compounds went through this panel and 20% of them were active in at least one assay; those are over-represented in the sample as a whole.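 Single-dose data. Exposure time 48 hours. Values below 10 considered active.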 The source made the active and inactive calls.

Legend:
Assay in all cases: NCI-60 one-dose screen, 48 h (100 = growth as untreated, 0 = no growth, -100 = all killed)
Settings in all cases: 10 µM unless noted
MOLT-4 leukemia = system: MOLT-4 leukemia
SR leukemia = system: SR leukemia
RPMI-8226 leukemia = system: RPMI-8226 leukemia
OVCAR-8 ovarian = system: OVCAR-8 ovarian
OVCAR-5 ovarian = system: OVCAR-5 ovarian
OVCAR-4 ovarian = system: OVCAR-4 ovarian
SK-OV-3 ovarian = system: SK-OV-3 ovarian
OVCAR-3 ovarian = system: OVCAR-3 ovarian
HS 578T breast = system: HS 578T breast
NCI/ADR-RES ovarian = system: NCI/ADR-RES ovarian
T-47D breast = system: T-47D breast
BT-549 breast = system: BT-549 breast
MDA-MB-435 melanoma = system: MDA-MB-435 melanoma
SW-620 colon = system: SW-620 colon
MCF7 breast = system: MCF7 breast
HCT-116 colon = system: HCT-116 colon
HCC-2998 colon = system: HCC-2998 colon
KM12 colon = system: KM12 colon
IGROV1 ovarian = system: IGROV1 ovarian

Measured: growth

O=C1CN2CCC1CC2
inactive: MOLT-4 leukemia 100% | SR leukemia 100% | RPMI-8226 leukemia 109% | OVCAR-8 ovarian 106% | OVCAR-5 ovarian 101% | OVCAR-4 ovarian 109% | SK-OV-3 ovarian 105% | OVCAR-3 ovarian 107% | HS 578T breast 101% | NCI/ADR-RES ovarian 113% | T-47D breast 91.1% | BT-549 breast 94.5% | MDA-MB-435 melanoma 102% | SW-620 colon 106% | MCF7 breast 103% | HCT-116 colon 100% | HCC-2998 colon 124% | KM12 colon 102%

O=Cc1cn(Cc2ccccc2)c2ccccc12
active: OVCAR-5 ovarian -20.3%
inactive: MOLT-4 leukemia 99.8% | SR leukemia 93% | RPMI-8226 leukemia 61.2% | OVCAR-8 ovarian 85.8% | OVCAR-4 ovarian 55.1% | SK-OV-3 ovarian 61.4% | OVCAR-3 ovarian 68.6% | HS 578T breast 150% | NCI/ADR-RES ovarian 82.1% | T-47D breast 41.4% | BT-549 breast 95.1% | MDA-MB-435 melanoma 125% | SW-620 colon 92.4% | MCF7 breast 84.8% | HCT-116 colon 68.4% | HCC-2998 colon 33.5% | KM12 colon 101%

C[N+]1(C)CCCC1c1cccnc1 (stereo not given)
inactive: MOLT-4 leukemia 102% | SR leukemia 97.8% | RPMI-8226 leukemia 99.4% | OVCAR-8 ovarian 104% | OVCAR-5 ovarian 109% | OVCAR-4 ovarian 107% | SK-OV-3 ovarian 108% | IGROV1 ovarian 115% | OVCAR-3 ovarian 108% | HS 578T breast 89.2% | NCI/ADR-RES ovarian 111% | MDA-MB-435 melanoma 108% | SW-620 colon 100% | MCF7 breast 90.9% | HCT-116 colon 92.5% | HCC-2998 colon 91.2% | KM12 colon 103%

C[N+]12CCC34C5=CC(=O)C(=O)C=C5[N+]5(C)C(=O)CC6OCC=C(C1)C(CC32)C6C45 (stereo not given)
inactive: MOLT-4 leukemia 102% | SR leukemia 92% | RPMI-8226 leukemia 102% | OVCAR-8 ovarian 99.5% | OVCAR-5 ovarian 106% | OVCAR-4 ovarian 101% | SK-OV-3 ovarian 99.9% | IGROV1 ovarian 96.9% | OVCAR-3 ovarian 103% | NCI/ADR-RES ovarian 114% | T-47D breast 107% | BT-549 breast 127% | MDA-MB-435 melanoma 103% | SW-620 colon 111% | MCF7 breast 95.7% | HCT-116 colon 114% | HCC-2998 colon 106% | KM12 colon 104%

Oc1ccccc1C=NCCN=Cc1ccccc1O
inactive: MOLT-4 leukemia 106% | SR leukemia 98.5% | RPMI-8226 leukemia 95.1% | OVCAR-8 ovarian 110% | OVCAR-5 ovarian 104% | OVCAR-4 ovarian 109% | SK-OV-3 ovarian 102% | IGROV1 ovarian 118% | OVCAR-3 ovarian 102% | HS 578T breast 106% | NCI/ADR-RES ovarian 103% | BT-549 breast 106% | MDA-MB-435 melanoma 108% | SW-620 colon 100% | MCF7 breast 97.7% | HCT-116 colon 94.2% | HCC-2998 colon 105% | KM12 colon 104%

CCOP(=O)(NC)OCC
inactive: MOLT-4 leukemia 127% | SR leukemia 71.3% | RPMI-8226 leukemia 92.8% | OVCAR-8 ovarian 115% | OVCAR-5 ovarian 91.5% | OVCAR-4 ovarian 105% | SK-OV-3 ovarian 104% | IGROV1 ovarian 105% | OVCAR-3 ovarian 99.5% | HS 578T breast 98.4% | NCI/ADR-RES ovarian 102% | BT-549 breast 112% | MDA-MB-435 melanoma 132% | SW-620 colon 108% | MCF7 breast 101% | HCT-116 colon 92.1% | HCC-2998 colon 112% | KM12 colon 106%

C/C(=C\c1ccn(-c2ccc(N)cc2F)n1)[C@@H]1C[C@@H]2O[C@]2(C)CCC[C@H](C)[C@H](O)[C@@H](C)C(=O)C(C)(C)[C@@H](O)CC(=O)O1
active: RPMI-8226 leukemia 7.57% | OVCAR-3 ovarian -4.43% | HS 578T breast -1.48% | NCI/ADR-RES ovarian -11.9% | MDA-MB-435 melanoma -30% | HCC-2998 colon -15%
inactive: MOLT-4 leukemia 10.6% | SR leukemia 13.8% | OVCAR-8 ovarian 18.7% | OVCAR-5 ovarian 23.5% | OVCAR-4 ovarian 61.1% | SK-OV-3 ovarian 33.9% | IGROV1 ovarian 34.8% | BT-549 breast 19.7% | SW-620 colon 35.1% | MCF7 breast 16.7% | HCT-116 colon 12.2% | KM12 colon 10.2%

CCN(CC)CCn1c(=O)n(C)c2ccccc21
inactive: MOLT-4 leukemia 104% | SR leukemia 99.3% | RPMI-8226 leukemia 113% | OVCAR-8 ovarian 101% | OVCAR-5 ovarian 117% | OVCAR-4 ovarian 109% | IGROV1 ovarian 109% | OVCAR-3 ovarian 106% | HS 578T breast 95.5% | NCI/ADR-RES ovarian 101% | T-47D breast 109% | BT-549 breast 124% | MDA-MB-435 melanoma 105% | SW-620 colon 105% | MCF7 breast 102% | HCT-116 colon 111% | HCC-2998 colon 101% | KM12 colon 99.8%

O=S(=O)(c1ccc(O)cc1)c1ccccc1O
inactive: MOLT-4 leukemia 103% | SR leukemia 103% | RPMI-8226 leukemia 99.8% | OVCAR-8 ovarian 102% | OVCAR-5 ovarian 98.9% | OVCAR-4 ovarian 116% | SK-OV-3 ovarian 107% | IGROV1 ovarian 117% | OVCAR-3 ovarian 110% | HS 578T breast 104% | MDA-MB-435 melanoma 110% | SW-620 colon 106% | MCF7 breast 104% | KM12 colon 107%

CC(=O)C(N)Cc1ccccc1 (stereo not given)
inactive: MOLT-4 leukemia 101% | SR leukemia 93.7% | RPMI-8226 leukemia 79.6% | OVCAR-8 ovarian 91.8% | OVCAR-5 ovarian 105% | OVCAR-4 ovarian 99.1% | SK-OV-3 ovarian 83.1% | OVCAR-3 ovarian 114% | NCI/ADR-RES ovarian 99.4% | MDA-MB-435 melanoma 102% | MCF7 breast 93.6% | HCT-116 colon 86.3% | HCC-2998 colon 96.3% | KM12 colon 106%

Nc1cccnc1
inactive: MOLT-4 leukemia 101% | SR leukemia 90.4% | RPMI-8226 leukemia 105% | OVCAR-8 ovarian 104% | OVCAR-5 ovarian 116% | OVCAR-4 ovarian 129% | SK-OV-3 ovarian 105% | IGROV1 ovarian 106% | OVCAR-3 ovarian 119% | NCI/ADR-RES ovarian 104% | T-47D breast 106% | BT-549 breast 110% | MDA-MB-435 melanoma 122% | SW-620 colon 105% | HCT-116 colon 104% | HCC-2998 colon 101% | KM12 colon 112%

Cc1nc2ccccc2c(=O)n1-c1ccccc1F
inactive: MOLT-4 leukemia 96.9% | SR leukemia 108% | RPMI-8226 leukemia 102% | OVCAR-8 ovarian 93.2% | OVCAR-5 ovarian 102% | OVCAR-4 ovarian 99.3% | SK-OV-3 ovarian 97.4% | IGROV1 ovarian 111% | OVCAR-3 ovarian 107% | HS 578T breast 100% | NCI/ADR-RES ovarian 112% | BT-549 breast 105% | MDA-MB-435 melanoma 102% | MCF7 breast 93.9% | HCT-116 colon 98.7% | HCC-2998 colon 108% | KM12 colon 105%

Cc1cc(Br)c([N+](=O)[O-])cc1[N+](=O)[O-]
inactive: MOLT-4 leukemia 71.1% | SR leukemia 40.4% | RPMI-8226 leukemia 120% | OVCAR-8 ovarian 94.9% | OVCAR-5 ovarian 107% | OVCAR-4 ovarian 113% | IGROV1 ovarian 110% | OVCAR-3 ovarian 103% | HS 578T breast 105% | NCI/ADR-RES ovarian 94.4% | T-47D breast 85.7% | BT-549 breast 106% | MDA-MB-435 melanoma 96.3% | SW-620 colon 23% | MCF7 breast 91% | HCT-116 colon 20.5% | HCC-2998 colon 111% | KM12 colon 91.8%

C[C@]12CC[C@H]3[C@@H](C[C@@H]4SC(Nc5cccc(F)c5)=N[C@@]45CC(=O)CC[C@]35C)[C@@H]1CCC2=O
inactive: OVCAR-8 ovarian 39.6% | OVCAR-5 ovarian 65.5% | OVCAR-4 ovarian 59.2% | HS 578T breast 35.4% | NCI/ADR-RES ovarian 55.4% | MDA-MB-435 melanoma 35.9% | HCC-2998 colon 75.5% | KM12 colon 38.7%
active: MOLT-4 leukemia -3.78% | SR leukemia -11.9% | RPMI-8226 leukemia -22.3% | SK-OV-3 ovarian -18.4% | OVCAR-3 ovarian -5.24% | T-47D breast -0.755% | BT-549 breast -8.61% | SW-620 colon 4.62% | MCF7 breast 4.46% | HCT-116 colon -68.8%

C=C[Se]CC(=O)/C=C/c1ccccc1
inactive: MOLT-4 leukemia 79.5% | SR leukemia 58.7% | RPMI-8226 leukemia 93.2% | OVCAR-8 ovarian 59.5% | OVCAR-5 ovarian 89.9% | OVCAR-4 ovarian 95.3% | SK-OV-3 ovarian 53% | OVCAR-3 ovarian 89.1% | HS 578T breast 66.1% | NCI/ADR-RES ovarian 87.9% | BT-549 breast 108% | MDA-MB-435 melanoma 83.7% | MCF7 breast 87.2% | HCT-116 colon 56.1% | HCC-2998 colon 85.4% | KM12 colon 26.6%

C#COc1cccc(Nc2ncnc3cc(NC(=O)CF)ccc23)c1
inactive: SR leukemia 20.9% [6.25 µM] | RPMI-8226 leukemia 62.4% [6.25 µM] | OVCAR-8 ovarian 42.5% [6.25 µM] | OVCAR-5 ovarian 87.2% [6.25 µM] | OVCAR-4 ovarian 75% [6.25 µM] | SK-OV-3 ovarian 34.8% [6.25 µM] | IGROV1 ovarian 52.4% [6.25 µM] | OVCAR-3 ovarian 12% [6.25 µM] | HS 578T breast 44.2% [6.25 µM] | NCI/ADR-RES ovarian 35.3% [6.25 µM] | BT-549 breast 28% [6.25 µM] | SW-620 colon 25.8% [6.25 µM] | MCF7 breast 30.6% [6.25 µM] | HCT-116 colon 19% [6.25 µM] | HCC-2998 colon 63.8% [6.25 µM] | KM12 colon 28.6% [6.25 µM]
active: MOLT-4 leukemia 5.47% [6.25 µM] | MDA-MB-435 melanoma -34.2% [6.25 µM]
